High-throughput results as filed in PubChem BioAssay.
Compounds with a hit are over-represented: about 18% of the library has one in this group of screens.
DT40 TDP1 no CPT: qHTS for Inhibitors of human tyrosyl-DNA phosphodiesterase 1 (TDP1): qHTS in cells in absence of CPT; DT40 Tdp1-/- hTDP1 cells, no CPT, ATP luminescence, 48 h; AID 686978, 2013; Potency, µM (highest dose often 46.2 µM), inactives show top-dose activity change, negative = growth inhibition, hits mostly inhibitors; hit rate 15% among 420,000; also: potency is read from the fitted curve at half-maximal effect; % is scaled to controls: 0 for no effect and ±100 for the full control effect; nearly all actives have a fitted effect of over 55% in size
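Compound effects on proliferation are scored in DT40 Tdp1-/-;hTDP1 cells in the absence of CPT. ATP levels (CellTiter-Glo luminescence) are recorded after a ≥48 hr, 37 °C incubation.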
IL1B secr inh: qHTS for Inhibitors of Inflammasome Signaling: IL-1-beta AlphaLISA Primary Screen. THP-1 LPS/ATP IL-1B secretion, AlphaLISA, 16 h; active compounds read low. activity change, % at 57.5 µM. hit rate 4.7% among 360,000. AID 743279, 2014; in the data active = activity change below about -50%; inconclusive = mostly about -30% to -49%; also: % is scaled to controls: 0 for no effect and ±100 for the full control effect
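Secreted IL-1B measured by AlphaLISA bead assay after 16 h compound exposure of THP-1 cells; compounds (final up to 57.5 uM) added 1 h before LPS (250 ng/mL) and ATP (1.25 mM) stimulation; lower signal means less secretion.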
DT40 TDP1 CPT: qHTS for Inhibitors of human tyrosyl-DNA phosphodiesterase 1 (TDP1): qHTS in cells in presence of CPT; chicken DT40 Tdp1-/-;hTDP1 cells + 20 nM CPT, ATP luminescence, 48 h; Potency, µM (series often up to 46.2 µM), inactives show at the top dose activity change, negative = growth inhibition, actives largely listed as inhibitors; hit rate 12% among 420,000; AID 686979, 2013; also: potency is read from the fitted curve at half-maximal effect; % is scaled to controls: 0 for no effect and ±100 for the full control effect; nearly all actives have a fitted effect of over 55% in size
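Cell growth measured by CellTiter-Glo luminescence after a minimum 48 h, 37 C compound exposure with 20 nM CPT in Tdp1-knockout DT40 cells stably expressing hTDP1, seeded 400/well; qHTS titration format.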
HepG2 tox: qHTS for Inhibitors of TGF-b: Cytotox Counterscreen | HepG2 CAGA-GFP viability, ATP luminescence, 18 h | AID 588856, 2011 | Potency, µM (series often up to 46.1 µM), for the others: at the top dose activity change, negative = cytotoxicity, hits mostly cytotoxic | hit rate 0.76% among 410,000; also: potency is read from the fitted curve at half-maximal effect
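CellTiter-Glo luminescence gave cytotoxicity after 18 hours at 37 degrees C. The cells were HepG2 CAGA-GFP in 1% FBS DMEM, stimulated with 500 pg/mL TGF-beta after compound addition. %Activity was normalised to no-cell wells (complete cell-killing) and DMSO (no toxicity), and curves were fitted and classified.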
TDP1 block: qHTS Assay for Inhibitors of Tyrosyl-DNA Phosphodiesterase (TDP1) | recombinant TDP1, AlphaScreen DNA substrate cleavage | Potency, µM (highest dose often 130 µM), without a hit: at the highest dose activity change, negative = inhibition, actives largely listed as inhibitors | hit rate 0.28% among 350,000 | AID 485290, 2010; also: potency is read from the fitted curve at half-maximal effect; % is scaled to controls: 0 for no effect and ±100 for the full control effect; nearly all actives have a fitted effect of over 40% in size
Target sequence (Q9NUW8 whole entry, looked up): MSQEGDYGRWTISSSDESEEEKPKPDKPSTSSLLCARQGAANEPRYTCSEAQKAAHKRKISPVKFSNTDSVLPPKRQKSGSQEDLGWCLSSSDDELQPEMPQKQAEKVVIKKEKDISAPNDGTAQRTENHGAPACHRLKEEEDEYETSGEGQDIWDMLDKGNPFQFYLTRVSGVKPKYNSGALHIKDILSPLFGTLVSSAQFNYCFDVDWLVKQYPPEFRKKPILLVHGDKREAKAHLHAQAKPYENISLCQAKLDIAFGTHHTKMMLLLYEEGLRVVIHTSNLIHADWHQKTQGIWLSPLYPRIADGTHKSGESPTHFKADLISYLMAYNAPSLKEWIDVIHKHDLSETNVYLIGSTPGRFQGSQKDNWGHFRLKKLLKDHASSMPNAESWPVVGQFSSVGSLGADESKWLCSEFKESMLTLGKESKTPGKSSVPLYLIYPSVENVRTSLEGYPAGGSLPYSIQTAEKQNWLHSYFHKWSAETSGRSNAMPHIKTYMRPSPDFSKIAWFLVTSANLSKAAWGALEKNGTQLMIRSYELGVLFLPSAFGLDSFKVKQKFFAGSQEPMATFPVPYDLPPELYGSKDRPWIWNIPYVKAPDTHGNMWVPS
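Steps: enzyme plus compound, 15 min RT; add biotin/phosphotyrosine-FITC oligonucleotide (15 nM final), react 5 min; add donor/acceptor beads (10 ug/ml final), 10 min; read AlphaScreen. Tdp1 at 1 nM final.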
TGFb SMAD3 inh: qHTS for Inhibitors of TGF-b; Potency, µM (series often up to 46.1 µM), for inactives: at the highest dose activity, negative = inhibition, usual class: inhibitors; HepG2 CAGA-GFP TGF-b/SMAD3 reporter, GFP fluorescence, 18 h; TGF-beta stimulated, 500 pg/mL final; hit rate 1.2% among 410,000; also: potency is read from the fitted curve at half-maximal effect; % is scaled to controls: 0 for no effect and ±100 for the full control effect; nearly all actives have a fitted effect of over 65% in size
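Read-out: total well GFP (ex488/em500-530) summed from mean per-cell fluorescence. Cells: HEPG2 CAGA-GFP, 1% FBS DMEM, 18 h at 37 degrees C with 500 pg/mL final TGF-beta. Unstimulated wells served as the full-inhibition control; stimulated DMSO wells = 0%.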
The depositor's hits bear a star; ? = inconclusive; · = not tested or not shown; [ ] = dose if it differs, or a comment. Unless noted, calls follow the shape of the dose curve; as a rule, active = well fitted curve in the direction sought with a large enough effect; inconclusive = small, poorly fitted or top-dose-only effect, or another doubt; inactive = no such curve, though single readings can be large; an effect the other way counts as inactive or inconclusive.

SMILES	DT40 TDP1 no CPT	IL1B secr inh	DT40 TDP1 CPT	HepG2 tox	TDP1 block	TGFb SMAD3 inh
CCCCSCCCNC(=O)c1ccc2c(c1)N(CC)C(=O)c1ccccc1S2=O (centres undefined)	?	-12.3	18.4µM*	-5.4%	·	-18.4%
O=C(NC(=S)Nc1ccc(N2CCCCC2)cc1)c1ccc2c(c1)OCCO2	16.4µM*	0.0	?	-4.7%	6.7%	-19.1%
Cc1ccc(C)c(N2CCN(C(=O)C(C)n3nc(C)c4sc5ccccc5c4c3=O)CC2)c1 (centres undefined)	-14.7%	·	-7.8%	-27.0%	0.0%	?
CC(=O)Nc1ccc(C(=O)N2CCCC(c3cc(C(=O)NCc4ccccc4)no3)C2)cc1 (centres undefined)	?	-13.7	?	-19.8%	·	-1.6%
COc1ccc(NC(=O)c2oc3ccccc3c2NC(=O)Cc2cccs2)cc1	?	·	?	-16.6%	1.3%	-24.5%
C=CCNc1oc(-c2ccc(-c3ccccc3)cc2)nc1C#N	·	·	·	-38.8%	4.3%	10µM*
Cc1cccc(N2CCN(C(=O)Cn3nc(C)n4cccc4c3=O)CC2C)c1 (centres undefined)	-25.3%	4.3	?	-0.6%	8.6%	9.2%
c1ccc(-c2ccc3c(c2)c2c4n3CCN=C4CCC2)cc1	?	?	23.1µM*	-33.1%	9.9%	27.1%
O=C(NCCc1ccccc1)c1cnn(-c2ccc(F)cc2)c1-n1cccc1	·	·	·	-16.8%	0.0%	-7.7%
Cc1ccccc1-c1noc(CSc2nc3ccccc3[nH]2)n1	6.51µM*	·	18.4µM*	-21.5%	3.2%	?
CC1Cc2nc(SCC(=O)NC3CCCCC3)n(C)c(=O)c2S1 (centres undefined)	-22.0%	25.0	-29.9%	11.0%	-3.3%	-32.0%
c1ccc(CCc2cn(C[C@H]3CC[C@@H]([C@@H]4CC[C@H](Cn5cc(CCc6ccccc6)nn5)O4)O3)nn2)cc1	14.6µM*	-4.0	?	-35.7%	·	-30.2%
O=C(CC1SCCNC1=O)NCc1ccccc1 (centres undefined)	-1.4%	20.5	-3.1%	-54.9%	·	3.3%
O=C(NC1(C(F)(F)F)C(=O)Nc2c1c(=O)[nH]c(=O)n2CCc1ccccc1)c1ccc(Cl)cc1Cl (centres undefined)	·	·	·	-30.1%	-1.9%	-6.2%
Cn1c2c(c(=O)n(C)c1=O)CN(Cc1ccccc1)CN2	-18.2%	33.4	-20.1%	-2.6%	·	-1.7%
COc1ccc(OC)c(CCNc2nc3ccccc3c3nc(-c4cccnc4)nn23)c1	?	·	0.5%	-3.9%	2.9%	?
c1ccc(CNc2nc(NCCOc3ccccc3)c3sccc3n2)cc1	16.4µM*	·	23.1µM*	11.2µM*	·	?
COc1ccccc1C1CC(c2cccs2)=NN1C(=O)CCC(=O)O (centres undefined)	-5.4%	34.3	-28.7%	-6.4%	·	4.5%
Cc1cccc(N2CCN(C(=O)Cn3sc4nc(C)cc(C)c4c3=O)CC2C)c1 (centres undefined)	4.61µM*	?	3.66µM*	-32.6%	9.2%	?
CCCCN(CC)CCCNC(=O)Cn1ncc2c3ccccc3n(Cc3ccccc3F)c2c1=O	11.6µM*	·	13µM*	-36.4%	2.5%	-30.0%
O=C1c2[nH]nc(-c3ccccc3O)c2C(c2ccc(F)cc2)N1Cc1ccco1 (centres undefined)	16.4µM*	-20.4	18.4µM*	-52.3%	12.6%	?
COc1ccc(CCNCC(O)COc2cccc(Br)c2)cc1 (centres undefined)	?	-58.6*	?	12.6µM*	5.4%	-36.7%
COc1cccc(NC(=O)Nc2ccc(Br)cn2)c1	6.6%	-1.2	?	-7.5%	0.0%	-11.5%
CN(c1ccccc1)S(=O)(=O)c1ccc(C(=O)Nc2nnc(-c3ccco3)o2)cc1	20.6µM*	22.1	14.6µM*	-9.5%	9.2%	-19.8%
O=C(c1ccccc1)c1nn(-c2ccccc2)c(=O)cc1C(F)(F)F	?	-88.1*	-6.0%	0.6%	-3.9%	1.4%
SMILES	DT40 TDP1 no CPT	IL1B secr inh	DT40 TDP1 CPT	HepG2 tox	TDP1 block	TGFb SMAD3 inh
Cc1ccc(C(C)C)c(OCC(=O)Nc2sc3c(c2C#N)CC(C)(C)NC3(C)C)c1	20.6µM*	-12.4	?	-8.1%	5.4%	11.2%
CC(=O)N1CCC2(CCN(Cc3ccc(C#N)cc3)CC2)CC1	2.8%	·	5.0%	·	·	·
Cc1ccc(-c2csc(/C(C#N)=C(\O)CCl)n2)cc1	?	-72.8*	?	5.7%	2.6%	-32.4%
CC(C)Cc1nc2oc3c(NCC4CCCO4)ncnc3c2c2c1CCC2 (centres undefined)	18.4µM*	-27.3	13µM*	-19.8%	-3.0%	-3.3%
Cc1cc(=O)c(C(=O)O)nn1-c1ccccc1Cl	8.3%	-8.3	-24.0%	-1.6%	6.8%	11.4%
Cn1c(O)c(/C=N/NC(=O)c2cc3ccccc3cc2O)c2ccccc21	14.6µM*	83.2	16.4µM*	-74.4%	1.6%[0.0935 µM]	?
COc1ccc(NC(=O)c2cccs2)cc1NC(=O)c1ccco1	?	?	?	-6.7%	3.1%	11.3%
Cc1cc[n+](-c2[nH]c(=O)sc2/C=N/N=C(\[O-])c2ccccc2)cc1	1.4%	0.9	0.8%	-8.6%	39.8µM*	-1.4%
CC1CCCN(S(=O)(=O)c2ccc(C(=O)Nc3ccccc3-c3nc4ccccc4[nH]3)cc2)C1 (centres undefined)	10.3µM*	19.8	18.4µM*	-5.0%	-2.6%	-9.6%
CCN(CC)C(=O)C1=C(C)N(CCCN2CCCC2=O)C(=O)C(CC(=O)NC2CCCCC2)C1 (centres undefined)	-11.8%	14.5	-5.9%	7.8%	·	17.4%
COc1ccc(S(=O)(=O)Nc2cccc3c2O[C@H](CN(C)S(=O)(=O)c2cccs2)[C@@H](C)CN([C@H](C)CO)C3=O)cc1	-11.1%	-10.6	?	8.9%	0.0%	1.6%
Cc1ccccc1NC(=O)CSCn1nnc2c(=O)[nH]c(Cc3ccc(F)cc3)nc21	-22.5%	·	-29.5%	6.9%	3.7%	-9.0%
Cc1ccccc1OCc1nnc(SCC(=O)Nc2ccc3c(c2)OCO3)n1C	-12.3%	-0.2	4.4%	-12.3%	10.4%	10.8%
